Experimental data from PubChem BioAssay (EPA / NIEHS).
Results filed as inconclusive are left out. The source made the active and inactive calls. How the source made its calls: active means hit-call score of the fitted dose curve at least 0.9, where 1 is the maximum; inconclusive means response in the unintended direction; inactive means score below 0.9.

Experiments:
[1] = target: human Adrenergic, Beta 1 Receptor (Adrb1), ADRB1 (gene 153) (UniProt P08588); test: NVS_GPCR_hAdrb1: NovaScreen (NVS) G Protein-Coupled Receptor Assay for human Adrenergic, Beta 1 Receptor (Adrb1) (AID 2283258)
Chain of human Adrenergic, Beta 1 Receptor (Adrb1), ADRB1 (gene 153) (P08588 whole entry, looked up): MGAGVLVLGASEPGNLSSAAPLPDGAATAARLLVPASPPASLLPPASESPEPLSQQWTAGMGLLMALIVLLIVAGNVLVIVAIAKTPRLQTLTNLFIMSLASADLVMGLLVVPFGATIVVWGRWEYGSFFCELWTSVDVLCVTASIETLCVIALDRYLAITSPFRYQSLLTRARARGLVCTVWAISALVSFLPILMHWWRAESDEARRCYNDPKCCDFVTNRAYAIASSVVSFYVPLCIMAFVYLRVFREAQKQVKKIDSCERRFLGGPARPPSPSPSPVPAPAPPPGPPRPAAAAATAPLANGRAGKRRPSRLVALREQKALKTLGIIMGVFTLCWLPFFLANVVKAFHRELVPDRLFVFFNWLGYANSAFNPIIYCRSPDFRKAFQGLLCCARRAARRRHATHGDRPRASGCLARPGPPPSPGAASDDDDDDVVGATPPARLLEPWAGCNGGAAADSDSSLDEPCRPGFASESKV
Description: NVS_GPCR_hAdrb1 is a biochemical, single-readout assay that uses extracted gene-proteins from Human neuroepithelioma cells in a cell-free assay. Measurements were taken 2 hours after chemical dosing in a 96-well plate.NVS_GPCR_hAdrb1 is one of one assay component(s) measured or calculated from the NVS_GPCR_hAdrb1 assay. It is designed to make measurements of radioligand binding, a form of binding reporter, as detected with scintillation counting signals by Filter-based radiodetection technology.Data from the assay component NVS_GPCR_hAdrb1 was analyzed into 1 assay endpoint. This assay endpoint, NVS_GPCR_hAdrb1, was analyzed in the positive analysis fitting direction relative to DMSO as the negative control and baseline of activity. Using a type of binding reporter, loss-of-signal activity can be used to understand changes in the binding as they relate to the gene ADRB1. Furthermore, this assay endpoint can be referred to as a primary readout, because the performed assay has only produced 1 assay endpoint. To generalize the intended target to other relatable targets, this assay endpoint is annotated to the gpcr intended target family, where the subfamily is rhodopsin-like receptor.
Binding assays used specific radioligands (tritiated, iodinated) with non-radioactive competitive displacement ligands in agonist or antagonist protocols (as indicated) and various reference compounds and inhibitors to titrate specific binding to receptors and transporters. Most enzyme assays (CYPs, kinases, phosphatases, proteases, HDACs) used recombinant protein and specific substrates (fluorescence mostly, some colorimetric and radioactive) and inhibitors, followed by a biochemical separation of substrate and product. All assays for the biochemical HTS were initially run in duplicate at a single concentration (10 uM for CYP450 assays and 25 uM for all others). […] Each assay was run with positive and negative controls, and concurrent controls on every plate. […]

[2] = target: human Endothelin Receptor Type B (ETB), EDNRB (gene 1910) (UniProt P24530); test: NVS_GPCR_hETB: NovaScreen (NVS) G Protein-Coupled Receptor Assay for human Endothelin Receptor Type B (ETB) (AID 2283267)
Chain of human Endothelin Receptor Type B (ETB), EDNRB (gene 1910) (P24530 whole entry, looked up): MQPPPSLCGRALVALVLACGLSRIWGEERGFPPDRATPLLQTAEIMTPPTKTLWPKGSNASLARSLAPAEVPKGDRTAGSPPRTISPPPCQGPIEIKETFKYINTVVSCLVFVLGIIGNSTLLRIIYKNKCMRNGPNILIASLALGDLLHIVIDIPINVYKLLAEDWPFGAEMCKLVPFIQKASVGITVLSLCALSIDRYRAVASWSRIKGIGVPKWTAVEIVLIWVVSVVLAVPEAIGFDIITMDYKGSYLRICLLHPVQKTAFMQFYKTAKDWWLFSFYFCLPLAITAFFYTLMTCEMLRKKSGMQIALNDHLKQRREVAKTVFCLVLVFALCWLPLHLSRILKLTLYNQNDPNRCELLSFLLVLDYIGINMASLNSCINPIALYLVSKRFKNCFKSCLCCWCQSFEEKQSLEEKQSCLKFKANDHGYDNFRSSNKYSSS
Description: NVS_GPCR_hETB is a biochemical, single-readout assay that uses extracted gene-proteins from Human astrocytoma cells in a cell-free assay. Measurements were taken 4 hours after chemical dosing in a 96-well plate.NVS_GPCR_hETB is one of one assay component(s) measured or calculated from the NVS_GPCR_hETB assay. It is designed to make measurements of radioligand binding, a form of binding reporter, as detected with scintillation counting signals by Filter-based radiodetection technology.Data from the assay component NVS_GPCR_hETB was analyzed into 1 assay endpoint. This assay endpoint, NVS_GPCR_hETB, was analyzed in the positive analysis fitting direction relative to DMSO as the negative control and baseline of activity. […] Furthermore, this assay endpoint can be referred to as a primary readout, because the performed assay has only produced 1 assay endpoint. […]
Binding assays used specific radioligands (tritiated, iodinated) with non-radioactive competitive displacement ligands in agonist or antagonist protocols (as indicated) and various reference compounds and inhibitors to titrate specific binding to receptors and transporters. Most enzyme assays (CYPs, kinases, phosphatases, proteases, HDACs) used recombinant protein and specific substrates (fluorescence mostly, some colorimetric and radioactive) and inhibitors, followed by a biochemical separation of substrate and product. […]

[3] = target: human Adenosine A2a Receptor (AdoRA2a), ADORA2A (gene 135) (UniProt P29274); test: NVS_GPCR_hAdoRA2a: NovaScreen (NVS) G Protein-Coupled Receptor Assay for human Adenosine A2a Receptor (AdoRA2a) (AID 2283256)
Chain of human Adenosine A2a Receptor (AdoRA2a), ADORA2A (gene 135) (P29274 whole entry, looked up): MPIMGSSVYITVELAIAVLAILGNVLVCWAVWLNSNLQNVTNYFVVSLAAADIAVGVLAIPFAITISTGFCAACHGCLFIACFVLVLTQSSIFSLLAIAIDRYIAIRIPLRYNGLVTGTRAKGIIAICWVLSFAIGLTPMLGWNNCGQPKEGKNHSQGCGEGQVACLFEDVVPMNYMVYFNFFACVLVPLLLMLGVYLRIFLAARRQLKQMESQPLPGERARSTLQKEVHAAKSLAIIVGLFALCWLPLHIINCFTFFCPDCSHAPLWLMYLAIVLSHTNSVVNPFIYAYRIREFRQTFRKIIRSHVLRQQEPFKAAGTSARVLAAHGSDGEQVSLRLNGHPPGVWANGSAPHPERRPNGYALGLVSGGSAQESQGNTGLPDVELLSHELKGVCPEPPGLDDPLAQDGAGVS
In short: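 Cell-free radioligand binding on membranes from HEK293 expressing the receptor; competitive displacement read 1.5 h after dosing by filter-based scintillation counting. Primary screen in duplicate at 25 uM; actives followed in concentration series, with DMSO as baseline.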

[4] = target: Beta-2 adrenergic receptor (Homo sapiens) (UniProt P07550); test: NVS_GPCR_hAdrb2: NovaScreen (NVS) G Protein-Coupled Receptor Assay for human Adrenergic, Beta 2 Receptor (Adrb2) (AID 2283261)
Chain of Beta-2 adrenergic receptor (Homo sapiens) (P07550 whole entry, looked up): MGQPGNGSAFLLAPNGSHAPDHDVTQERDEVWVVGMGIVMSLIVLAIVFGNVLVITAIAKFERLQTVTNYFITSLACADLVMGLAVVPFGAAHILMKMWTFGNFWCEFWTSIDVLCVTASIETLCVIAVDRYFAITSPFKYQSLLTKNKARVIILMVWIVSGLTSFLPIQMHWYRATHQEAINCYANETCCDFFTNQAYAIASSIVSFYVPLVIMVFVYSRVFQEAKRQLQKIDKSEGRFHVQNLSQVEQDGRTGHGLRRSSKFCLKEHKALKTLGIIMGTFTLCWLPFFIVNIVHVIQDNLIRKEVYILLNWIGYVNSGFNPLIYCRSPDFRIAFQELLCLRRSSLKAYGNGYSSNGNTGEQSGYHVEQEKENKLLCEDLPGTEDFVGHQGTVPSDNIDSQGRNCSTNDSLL
In short: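 Filter-based radioligand binding using receptor prepared from CHO cells, 1 h incubation, scintillation counting. Primary screen in duplicate at 25 uM, actives retested in concentration series; loss of binding relative to DMSO.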

[5] = target: human Dopamine Receptor D2 (DRD2), DRD2 (gene 1813) (UniProt P14416); test: NVS_GPCR_hDRD2s: NovaScreen (NVS) G Protein-Coupled Receptor Assay for human Dopamine Receptor D2 (DRD2) (AID 2283266)
Chain of human Dopamine Receptor D2 (DRD2), DRD2 (gene 1813) (P14416 whole entry, looked up): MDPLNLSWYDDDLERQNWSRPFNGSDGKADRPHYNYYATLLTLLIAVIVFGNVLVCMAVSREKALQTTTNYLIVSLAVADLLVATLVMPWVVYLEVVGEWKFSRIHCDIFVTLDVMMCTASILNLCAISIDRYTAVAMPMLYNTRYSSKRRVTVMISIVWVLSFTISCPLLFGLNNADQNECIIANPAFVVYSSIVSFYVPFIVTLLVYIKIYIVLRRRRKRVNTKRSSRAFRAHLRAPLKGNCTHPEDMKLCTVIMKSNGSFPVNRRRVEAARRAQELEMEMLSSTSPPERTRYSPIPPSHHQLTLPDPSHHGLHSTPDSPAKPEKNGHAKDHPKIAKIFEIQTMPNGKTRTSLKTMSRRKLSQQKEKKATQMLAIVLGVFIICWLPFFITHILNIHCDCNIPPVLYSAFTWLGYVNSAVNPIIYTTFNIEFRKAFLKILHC
In short: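 Radioligand displacement used human DRD2 membranes extracted from CHO cells and was read by filter-based scintillation counting after 1.5 hours. Primary screening was in duplicate at 25 uM. Loss of signal versus DMSO was fitted, with concentration series in follow-up.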

[6] = target: human Adrenergic, Alpha 2c Receptor (Adra2C), ADRA2C (gene 152) (UniProt P18825); test: NVS_GPCR_hAdra2C: NovaScreen (NVS) G Protein-Coupled Receptor Assay for human Adrenergic, Alpha 2c Receptor (Adra2C) (AID 2283259)
Chain of human Adrenergic, Alpha 2c Receptor (Adra2C), ADRA2C (gene 152) (P18825 whole entry, looked up): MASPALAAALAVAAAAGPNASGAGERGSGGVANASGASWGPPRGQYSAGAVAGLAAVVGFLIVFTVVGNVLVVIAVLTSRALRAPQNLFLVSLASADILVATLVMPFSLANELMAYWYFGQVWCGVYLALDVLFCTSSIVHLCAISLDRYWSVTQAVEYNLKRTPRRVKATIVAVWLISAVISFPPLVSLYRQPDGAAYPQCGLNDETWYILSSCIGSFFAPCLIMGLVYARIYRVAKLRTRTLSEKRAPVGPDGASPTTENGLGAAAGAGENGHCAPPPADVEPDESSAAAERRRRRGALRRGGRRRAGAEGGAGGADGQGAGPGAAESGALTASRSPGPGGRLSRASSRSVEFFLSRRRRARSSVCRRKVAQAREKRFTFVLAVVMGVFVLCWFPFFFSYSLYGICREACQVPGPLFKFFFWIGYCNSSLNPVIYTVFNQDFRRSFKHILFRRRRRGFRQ
In short: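 Radioligand binding on Sf9-expressed receptor membranes, 1 h after chemical dosing, filter-based scintillation read-out. Loss of binding fitted positively versus DMSO; primary duplicate screen at 25 uM, actives retested in concentration series.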

[7] = target: human Adenosine A1 Receptor (AdoRA1), ADORA1 (gene 134) (UniProt P30542); test: NVS_GPCR_hAdoRA1: NovaScreen (NVS) G Protein-Coupled Receptor Assay for human Adenosine A1 Receptor (AdoRA1) (AID 2283254)
Chain of human Adenosine A1 Receptor (AdoRA1), ADORA1 (gene 134) (P30542 whole entry, looked up): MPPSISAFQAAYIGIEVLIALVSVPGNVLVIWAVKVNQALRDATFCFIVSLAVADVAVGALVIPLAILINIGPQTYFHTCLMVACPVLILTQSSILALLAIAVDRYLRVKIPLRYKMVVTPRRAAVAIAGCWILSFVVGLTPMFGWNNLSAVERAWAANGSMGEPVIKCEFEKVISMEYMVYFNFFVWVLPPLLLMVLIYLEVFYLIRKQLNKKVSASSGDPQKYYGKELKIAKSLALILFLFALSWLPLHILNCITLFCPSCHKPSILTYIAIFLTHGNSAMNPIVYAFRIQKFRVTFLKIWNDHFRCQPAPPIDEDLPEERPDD
In short: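 Membranes from human cortical tissue were incubated with radioligand and test chemical for 1 hour, then filtered and counted. Activity was taken as signal loss relative to DMSO, screened at 25 uM in duplicate before concentration-response follow-up.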

[8] = target: human Adrenergic, Alpha 2A Receptor (Adra2A), ADRA2A (gene 150) (UniProt P08913); test: NVS_GPCR_hAdra2A: NovaScreen (NVS) G Protein-Coupled Receptor Assay for human Adrenergic, Alpha 2A Receptor (Adra2A) (AID 2283257)
Chain of human Adrenergic, Alpha 2A Receptor (Adra2A), ADRA2A (gene 150) (P08913 whole entry, looked up): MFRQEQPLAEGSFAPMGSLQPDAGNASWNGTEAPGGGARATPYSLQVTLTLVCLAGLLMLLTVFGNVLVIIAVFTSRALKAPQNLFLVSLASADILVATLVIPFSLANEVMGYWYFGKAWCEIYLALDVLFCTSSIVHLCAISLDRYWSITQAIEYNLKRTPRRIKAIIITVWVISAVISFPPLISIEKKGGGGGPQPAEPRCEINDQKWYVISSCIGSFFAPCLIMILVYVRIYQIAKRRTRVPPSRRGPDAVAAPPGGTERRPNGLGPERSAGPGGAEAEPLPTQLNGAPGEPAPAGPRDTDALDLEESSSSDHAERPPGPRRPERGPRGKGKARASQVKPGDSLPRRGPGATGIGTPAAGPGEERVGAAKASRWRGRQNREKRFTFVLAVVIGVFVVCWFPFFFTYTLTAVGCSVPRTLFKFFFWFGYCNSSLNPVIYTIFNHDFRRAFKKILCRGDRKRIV
In short: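 Radioligand filter-binding was run on HT29-derived membranes, cell-free, read by scintillation counting 1 h after dosing. Primary screening was in duplicate at 25 uM, with concentration series in follow-up. Loss of signal versus DMSO indicates displacement.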

[9] = target: human Serotonin, 5-Hydroxytryptamine Receptor 7 (5HT7), HTR7 (gene 3363) (UniProt P34969); test: NVS_GPCR_h5HT7: NovaScreen (NVS) G Protein-Coupled Receptor Assay for human Serotonin, 5-Hydroxytryptamine Receptor 7 (5HT7) (AID 2283255);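 further: hits reduce specific radioligand binding relative to DMSO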
Chain of human Serotonin, 5-Hydroxytryptamine Receptor 7 (5HT7), HTR7 (gene 3363) (P34969 whole entry, looked up): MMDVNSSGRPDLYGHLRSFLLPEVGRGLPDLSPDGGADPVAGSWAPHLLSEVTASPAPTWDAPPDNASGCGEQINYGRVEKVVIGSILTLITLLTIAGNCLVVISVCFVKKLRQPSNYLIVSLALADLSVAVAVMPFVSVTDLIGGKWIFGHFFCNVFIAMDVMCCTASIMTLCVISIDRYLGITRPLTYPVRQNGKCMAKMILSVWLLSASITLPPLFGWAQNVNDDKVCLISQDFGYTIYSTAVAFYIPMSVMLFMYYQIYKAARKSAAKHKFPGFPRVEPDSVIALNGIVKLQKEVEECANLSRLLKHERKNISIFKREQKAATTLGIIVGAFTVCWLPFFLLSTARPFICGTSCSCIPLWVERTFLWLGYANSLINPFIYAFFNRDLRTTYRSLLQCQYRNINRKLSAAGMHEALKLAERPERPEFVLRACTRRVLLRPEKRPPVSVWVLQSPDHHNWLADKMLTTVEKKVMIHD
In short: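 Radioligand displacement on membranes from CHO cells expressing human 5HT7, 1 h incubation, filter-based scintillation counting. Primary screen used a single 25 uM concentration in duplicate; actives were followed up in concentration series.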

[10] = target: Type-1 angiotensin II receptor (Homo sapiens) (UniProt P30556); test: NVS_GPCR_hAT1: NovaScreen (NVS) G Protein-Coupled Receptor Assay for human Angiotensin II receptor type 1 (AT1) (AID 2283263)
Chain of Type-1 angiotensin II receptor (Homo sapiens) (P30556 whole entry, looked up): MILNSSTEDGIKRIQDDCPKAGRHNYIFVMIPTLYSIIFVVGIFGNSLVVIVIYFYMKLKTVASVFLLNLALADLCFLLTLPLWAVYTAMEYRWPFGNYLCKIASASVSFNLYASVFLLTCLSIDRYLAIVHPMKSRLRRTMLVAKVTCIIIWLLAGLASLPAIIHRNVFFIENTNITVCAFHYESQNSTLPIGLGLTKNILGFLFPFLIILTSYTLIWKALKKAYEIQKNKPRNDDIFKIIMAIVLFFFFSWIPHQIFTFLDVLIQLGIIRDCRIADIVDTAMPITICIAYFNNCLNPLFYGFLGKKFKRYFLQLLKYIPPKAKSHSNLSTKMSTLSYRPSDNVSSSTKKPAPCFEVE
In short: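 Membranes from KAN-TS cells; radioligand competitive displacement, 3 h, filtration and scintillation counting. Single-point duplicate screen at 25 uM, then concentration-response up to 50 uM for hits; loss of signal fitted versus DMSO.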

Q: Which results are given for `CCCCN(CCCC)SN(C)C(=O)Oc1cccc2c1OC(C)(C)C2`?
A: outcome [1]: inactive; outcome [2]: inactive

Q: How did the outcome [3] turn out when `O=[N+]([O-])c1cc(Cl)ccc1Cl` was run?
A: inactive

Q: `CCOP(=S)(Oc1ccc([N+](=O)[O-])cc1)c1ccccc1` (stereo not drawn) was tested. Which outcome [1] did it give?
A: inactive

Q: For `ClC1=C(Cl)C2(Cl)C3C(Cl)C(Cl)CC3C1(Cl)C2(Cl)Cl` (stereo not drawn), which outcome [4] is on record?
A: inactive

Q: What about the outcome [5] of the same compound?
A: inactive

Q: `CCCN(CCC)c1c([N+](=O)[O-])cc(C(C)C)cc1[N+](=O)[O-]` was tested. Which outcome [1] did it give?
A: inactive

Q: And the outcome [5]?
A: inactive

Q: Which outcome [3] does the source give for `N#Cc1c(-c2ccc(Cl)cc2)[nH]c(C(F)(F)F)c1Br` here?
A: inactive

Q: For `CC1(C)CN=C(NN=C(/C=C/c2ccc(C(F)(F)F)cc2)/C=C/c2ccc(C(F)(F)F)cc2)NC1`, which AC50 [6] is on record?
A: 8.95 µM (active)

Q: How did the AC50 [7] turn out when `Cc1ccc2c(c1N)C(=O)c1ccccc1C2=O` was run?
A: 16.3 µM (active)

Q: What about the AC50 [3] of the same compound?
A: 4.77 µM (active)

Q: Which AC50 [7] does the source give for `Cc1cc(C)c(C(=O)P(=O)(c2ccccc2)c2ccccc2)c(C)c1` here?
A: 36 µM (active)

Q: For `CCNc1nc(Cl)nc(NC(C)(C)C)n1`, which outcome [7] is on record?
A: inactive

Q: For `CCCCCCCc1ccc(O)cc1`, which outcome [6] is on record?
A: inactive

Q: With `CC(Cc1ccc(OCC(=O)O)cc1)NCC(O)c1csc(C(F)(F)F)n1` (stereo not drawn) as the compound, how does the AC50 [8] read?
A: 25 µM (active)

Q: How did the outcome [9] turn out when `Nc1cc2c3c(c1)C(c1ccccc1)=N[C@@H](NC(=O)c1cccnc1)C(=O)N3CC2` was run?
A: inactive

Q: Which results are given for `CSC(C)(C)C=NO`?
A: outcome [7]: inactive; outcome [9]: inactive; outcome [3]: inactive; outcome [8]: inactive; outcome [6]: inactive; outcome [10]: inactive
